# Test results published in PubChem BioAssay (NCATS).
# Results filed as inconclusive are left out. Calls of active or inactive are those of the source. Calls come from the whole dose curve; as a rule, active = well fitted cell-killing curve with a large enough effect; inconclusive = small, poorly fitted or top-dose-only effect, or effect the other way; inactive = no such curve, though single readings can be large or run the other way.
# How the values were obtained:
# [1] = Quantitative High-Throughput drug screen in 47 multiple myeloma cell lines against the NCATS MIPE library collection: OCIMY5_PLB cell viability assay (AID 1918988); note: nearly all actives have a fitted effect of over 65% in size
# Method in brief: (§1)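 Viability after 48 h drug exposure was measured as ATP-dependent luminescence. Cells, 500 per well, sat at 37 °C under 5% CO2; DMSO wells set 100%, media-only wells 0%.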
# [2] = Quantitative High-Throughput drug screen in 47 multiple myeloma cell lines against the NCATS MIPE library collection: SKMM1_PLB cell viability assay (AID 1919863); details: SKMM1 myeloma viability, CellTiter-Glo ATP, 48 h; viability: active compounds read low; note: nearly all actives have a fitted effect of over 35% in size
# Method in brief: as §1
# [3] = Quantitative High-Throughput drug screen in 47 multiple myeloma cell lines against the NCATS MIPE library collection: XG6_PLB cell viability assay (AID 1919865); note: nearly all actives have a fitted effect of over 40% in size
# Method in brief: as §1
# [4] = Quantitative High-Throughput drug screen in 47 multiple myeloma cell lines against the NCATS MIPE library collection: VP6_DJ cell viability assay (AID 1919867); note: nearly all actives have a fitted effect of over 40% in size
# Method in brief: as §1
# [5] = Quantitative High-Throughput drug screen in 47 multiple myeloma cell lines against the NCATS MIPE library collection: OCIMY7_PLB cell viability assay (AID 1918987); details: OCI-MY7 myeloma viability, CellTiter-Glo ATP, 48 h; viability (% of DMSO): at 45.8 µM (top of the series); note: nearly all actives have a fitted effect of over 65% in size
# Method in brief: as §1
# [6] = Quantitative High-Throughput drug screen in 47 multiple myeloma cell lines against the NCATS MIPE library collection: OPM1_PLB cell viability assay (AID 1918989); note: nearly all actives have a fitted effect of over 40% in size
# Method in brief: as §1
# [7] = Quantitative High-Throughput drug screen in 47 multiple myeloma cell lines against the NCATS MIPE library collection: U266_ATCC cell viability assay (AID 1919864); note: nearly all actives have a fitted effect of over 35% in size
# Method in brief: as §1
# [8] = Quantitative High-Throughput drug screen in 47 multiple myeloma cell lines against the NCATS MIPE library collection: RPMI8226_ATCC cell viability assay (AID 1919871); note: nearly all actives have a fitted effect of over 30% in size
# Method in brief: as §1
# [9] = Quantitative High-Throughput drug screen in 47 multiple myeloma cell lines against the NCATS MIPE library collection: UTMC2_PLB cell viability assay (AID 1919868); details: CellTiter-Glo ATP luminescence, 48 h; viability (% of DMSO control): at 45.8 µM (top of the series); note: nearly all actives have a fitted effect of over 55% in size
# Method in brief: as §1
# [10] = Quantitative High-Throughput drug screen in 47 multiple myeloma cell lines against the NCATS MIPE library collection: PCM6_Riken cell viability assay (AID 1919870); note: nearly all actives have a fitted effect of over 30% in size
# Method in brief: as §1
# [11] = Quantitative High-Throughput drug screen in 47 multiple myeloma cell lines against the NCATS MIPE library collection: OPM2_DSMZ cell viability assay (AID 1919872); note: nearly all actives have a fitted effect of over 30% in size
# Method in brief: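 Myeloma cells (500 per well) were exposed to MIPE 4.0 compounds by pin transfer and incubated 48 hours at 37C, 5% CO2. Viability was read as ATP by CellTiter-Glo luminescence, normalised to DMSO (100%) and media-only (0%) wells.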
# [12] = Quantitative High-Throughput drug screen in 47 multiple myeloma cell lines against the NCATS MIPE library collection: L363_DSMZ cell viability assay (AID 1918984); details: L363 myeloma viability, CellTiter-Glo ATP luminescence, 48 h; viability (% of control): at 45.8 µM (top of the series); note: nearly all actives have a fitted effect of over 40% in size
# Method in brief: as §1
# [13] = Quantitative High-Throughput drug screen in 47 multiple myeloma cell lines against the NCATS MIPE library collection: PE2_PLB cell viability assay (AID 1919869); note: nearly all actives have a fitted effect of over 35% in size
# Method in brief: as §1
# [14] = Quantitative High-Throughput drug screen in 47 multiple myeloma cell lines against the NCATS MIPE library collection: XG1_PLB cell viability assay (AID 1919866); note: nearly all actives have a fitted effect of over 35% in size
# Method in brief: as §1
# [15] = Quantitative High-Throughput drug screen in 47 multiple myeloma cell lines against the NCATS MIPE library collection: KMS11_JCRBsus cell viability assay (AID 1919873); note: nearly all actives have a fitted effect of over 50% in size
# Method in brief: as §1
# [16] = Quantitative High-Throughput drug screen in 47 multiple myeloma cell lines against the NCATS MIPE library collection: KMS28BM_JCRB cell viability assay (AID 1919874); note: nearly all actives have a fitted effect of over 35% in size
# Method in brief: as §1
# [17] = Quantitative High-Throughput drug screen in 47 multiple myeloma cell lines against the NCATS MIPE library collection: KMS34_JCRB cell viability assay (AID 1918985); note: nearly all actives have a fitted effect of over 40% in size
# Method in brief: as §1
# Potency is the fitted concentration of half-maximal effect.
structure (smiles),measurement,setting,value
COc1cc(Nc2nc3ccccc3nc2NS(=O)(=O)c2ccc(NC(=O)c3ccc(C)c(OC)c3)cc2)cc(OC)c1,Potency,[1],4.69 µM (active)
same,Potency,[2],10.5 µM (active)
same,Potency,[3],13.2 µM (active)
same,Potency,[4],5.9 µM (active)
Cc1cc(C(C)Nc2ccccc2)c2nc(N3CCOCC3)cc(=O)n2c1 (centres undefined),Potency,[5],2.09 µM (active)
same,Potency,[6],20.9 µM (active)
same,Potency,[7],inactive
same,Potency,[3],1.05 µM (active)
same,Potency,[4],3.32 µM (active)
same,Potency,[8],inactive
C[C@H](c1ccc(F)cc1CCCC(=O)O)N(c1cc(F)ccc1F)S(=O)(=O)c1ccc(Cl)cc1,Potency,[5],13.2 µM (active)
same,Potency,[1],14.8 µM (active)
same,Potency,[3],2.64 µM (active)
same,Potency,[4],3.72 µM (active)
same,Potency,[9],14.8 µM (active)
same,Potency,[10],6.62 µM (active)
same,Potency,[11],3.32 µM (active)
Nc1nc(Cl)nc2c1ncn2[C@@H]1O[C@H](CO)[C@@H](O)[C@H]1F,Potency,[12],0.0526 µM (active)
same,Potency,[1],0.0743 µM (active)
same,Potency,[6],1.48 µM (active)
same,Potency,[7],1.48 µM (active)
same,Potency,[3],0.0235 µM (active)
same,Potency,[4],0.187 µM (active)
same,Potency,[9],0.332 µM (active)
same,Potency,[13],0.418 µM (active)
same,Potency,[8],2.35 µM (active)
CCOC(=O)[C@@H](N)CCC(=O)N[C@@H](CSCc1ccccc1)C(=O)N[C@@H](C(=O)OCC)c1ccccc1,Potency,[5],23.5 µM (active)
same,Potency,[3],11.8 µM (active)
same,Potency,[14],23.5 µM (active)
same,Potency,[9],23.5 µM (active)
same,Potency,[13],20.9 µM (active)
same,Potency,[8],inactive
same,Potency,[15],inactive
same,Potency,[16],inactive
CN1N=C(N)c2cn([C@@H]3O[C@H](COP(=O)(O)O)[C@@H](O)[C@@H]3O)c3ncnc1c23,Potency,[17],0.833 µM (active)
same,Potency,[5],2.09 µM (active)
same,Potency,[1],0.296 µM (active)
same,Potency,[6],0.469 µM (active)
same,Potency,[2],1.32 µM (active)
same,Potency,[7],5.26 µM (active)
same,Potency,[9],0.0235 µM (active)
same,Potency,[13],0.059 µM (active)
same,Potency,[10],1.05 µM (active)
same,Potency,[8],0.105 µM (active)
CC(C)n1c(C=C[C@H](O)C[C@H](O)CC(=O)O)c(-c2ccc(F)cc2)c2ccccc21,Potency,[12],4.18 µM (active)
same,Potency,[5],4.18 µM (active)
same,Potency,[6],5.26 µM (active)
same,Potency,[2],16.6 µM (active)
same,Potency,[7],4.18 µM (active)
same,Potency,[3],16.6 µM (active)
same,Potency,[14],4.69 µM (active)
same,Potency,[4],16.6 µM (active)
same,Potency,[13],14.8 µM (active)
same,Potency,[8],18.7 µM (active)
same,Potency,[15],8.33 µM (active)
CCNC(=O)c1noc(-c2cc(C(C)C)c(O)cc2O)c1-c1ccc(CN2CCOCC2)cc1,Potency,[5],0.0469 µM (active)
same,Potency,[6],0.0833 µM (active)
same,Potency,[7],0.0332 µM (active)
same,Potency,[3],0.132 µM (active)
same,Potency,[14],0.0743 µM (active)
same,Potency,[4],0.0372 µM (active)
same,Potency,[9],0.0833 µM (active)
same,Potency,[13],0.105 µM (active)
same,Potency,[10],0.0526 µM (active)
same,Potency,[15],0.0235 µM (active)
same,Potency,[16],0.0332 µM (active)
Cc1ccc(S(=O)(=O)Nc2nc3ccccc3nc2Nc2ccc3nsnc3c2)cc1,Potency,[12],0.204 µM (active)
same,Potency,[5],1.44 µM (active)
same,Potency,[6],1.15 µM (active)
same,Potency,[2],7.24 µM (active)
same,Potency,[3],0.0724 µM (active)
same,Potency,[14],0.575 µM (active)
same,Potency,[4],0.645 µM (active)
same,Potency,[9],1.02 µM (active)
same,Potency,[15],11.5 µM (active)
Cc1cc(NC(=O)Nc2ccc(N(C)C)cc2)c2cc(F)cc(F)c2n1,Potency,[6],inactive
same,Potency,[7],inactive
same,Potency,[3],inactive
same,Potency,[14],3.32 µM (active)
same,Potency,[9],inactive
same,Potency,[13],inactive
same,Potency,[10],inactive
same,Potency,[16],inactive
CCCCN(CCCC)CC(O)c1cc(Cl)cc2c1-c1ccc(Cl)cc1C2=Cc1ccc(Cl)cc1 (centres undefined),Potency,[12],inactive
same,Potency,[5],26.4 µM (active)
same,Potency,[1],10.5 µM (active)
same,Potency,[6],18.7 µM (active)
same,Potency,[2],33.2 µM (active)
same,Potency,[7],inactive
same,Potency,[3],26.4 µM (active)
same,Potency,[14],23.5 µM (active)
same,Potency,[4],23.5 µM (active)
same,Potency,[13],20.9 µM (active)
COc1cc2c(cc1OC)[C@@H]1Cc3ccc(OC)c(OC)c3CN1CC2,Potency,[1],5.9 µM (active)
same,Potency,[7],11.8 µM (active)
same,Potency,[3],inactive
same,Potency,[8],18.7 µM (active)
same,Potency,[11],13.2 µM (active)
same,Potency,[16],8.33 µM (active)
CCN1CCN(c2ccc(Nc3cc(N(C)C(=O)Nc4c(Cl)c(OC)cc(OC)c4Cl)ncn3)cc2)CC1,Potency,[1],13.2 µM (active)
same,Potency,[6],0.0235 µM (active)
same,Potency,[7],inactive
same,Potency,[3],6.62 µM (active)
same,Potency,[14],11.8 µM (active)
same,Potency,[4],23.5 µM (active)
same,Potency,[13],inactive
same,Potency,[8],inactive
same,Potency,[16],inactive
C[C@H]1[C@H](O)O[C@@H]2O[C@@]3(C)CC[C@@H]4[C@H](C)CC[C@@H]1[C@@]24OO3,Potency,[12],2.35 µM (active)
same,Potency,[5],1.18 µM (active)
same,Potency,[1],5.26 µM (active)
same,Potency,[6],11.8 µM (active)
same,Potency,[3],3.72 µM (active)
same,Potency,[14],3.72 µM (active)
same,Potency,[4],1.48 µM (active)
same,Potency,[13],2.35 µM (active)
same,Potency,[8],1.32 µM (active)
Cc1ccc(C(=O)N(CCCN)[C@@H](c2nc3cc(Cl)ccc3c(=O)n2Cc2ccccc2)C(C)C)cc1,Potency,[17],inactive
same,Potency,[2],23.5 µM (active)
same,Potency,[7],26.4 µM (active)
same,Potency,[10],5.26 µM (active)
same,Potency,[11],inactive
same,Potency,[15],inactive
O=C1NC(=O)C(c2cnc3ccccn23)=C1c1cn2c3c(cccc13)CN(C(=O)N1CCOCC1)CC2,Potency,[12],0.0093 µM (active)
same,Potency,[5],0.0743 µM (active)
same,Potency,[1],0.372 µM (active)
same,Potency,[6],10.5 µM (active)
same,Potency,[7],inactive
same,Potency,[3],1.87 µM (active)
same,Potency,[4],5.26 µM (active)
same,Potency,[10],7.43 µM (active)
same,Potency,[8],18.7 µM (active)
same,Potency,[15],0.0935 µM (active)
same,Potency,[16],inactive
